Source: PubChem BioAssay
A selection: hits, their analogues and other compounds. The true share with any hit is near 2.5%.
Cruzain noTriton = blocks cruzain activity in detergent-free assay; 200,000 compounds, 2.3% hits; Potency, µM, hits mostly inhibitors; purified cruzain, Z-FR-AMC fluorescence, no detergent; P25779; also: nearly all actives have a fitted effect of over 40% in size
Target sequence (P25779 123-467 limits assumed): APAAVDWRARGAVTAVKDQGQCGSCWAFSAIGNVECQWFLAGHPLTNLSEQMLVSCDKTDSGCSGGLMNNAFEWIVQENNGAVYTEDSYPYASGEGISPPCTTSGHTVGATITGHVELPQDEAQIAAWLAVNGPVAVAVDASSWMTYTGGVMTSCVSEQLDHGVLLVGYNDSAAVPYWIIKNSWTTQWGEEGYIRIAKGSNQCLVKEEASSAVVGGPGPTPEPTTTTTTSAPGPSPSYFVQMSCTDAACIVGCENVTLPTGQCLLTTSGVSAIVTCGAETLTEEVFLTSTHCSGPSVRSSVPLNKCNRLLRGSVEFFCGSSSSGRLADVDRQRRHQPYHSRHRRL
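Detergent-free condition (0.00005% Triton X-100) in acetate buffer pH 5.5 with DTT. 1.5 nM enzyme and compound were pre-mixed 15 min, then 2 uM Z-FR-AMC substrate added; reaction progress from fluorescence change between first and third reads (60 s).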
Cruzain inh Det = inhibitors of Trypanosoma cruzi cruzain with detergent | P25779 | purified cruzain, Z-FR-AMC fluorescence, 0.01% Triton | Potency, µM, usual class: inhibitors | 200,000 compounds, 0.43% hits | AID 1478; also: nearly all actives have a fitted effect of over 40% in size
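Cysteine protease activity tested under reducing, mildly acidic conditions (100 mM sodium acetate pH 5.5, 5 mM DTT) plus 0.01% Triton X-100. Cruzain 1.5 nM; substrate Z-FR-AMC 2 uM; 15 min compound preincubation at room temperature.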
Hits are given with their value; n = inactive; u = inconclusive; ! = not active in a repeat. Calls follow the shape of the dose curve; as a rule, active = well fitted curve in the direction sought with a large enough effect; inconclusive = small, poorly fitted or top-dose-only effect, or another doubt; inactive = no such curve, though single readings can be large; an effect the other way counts as inactive or inconclusive.

SMILES	Cruzain noTriton	Cruzain inh Det
C#CC(C)(C)NS(=O)(=O)c1cc(-c2nnc(Nc3ccc(C)cc3)c3ccccc23)ccc1C	n	n
COc1cccc(OCc2cc(C3Nc4ccccc4C(=O)N3Cc3ccco3)ccc2OC)c1 (stereo not drawn)	15.8µM	n
O=C(Nc1nc(-c2cccc(Br)c2)cs1)Oc1ccccc1	u	n
Cc1ccccc1NC(=S)/C(=C(\[O-])c1ccc(C)c([N+](=O)[O-])c1)[n+]1ccccc1	n	n
COc1ccccc1CCNC(=O)c1ccc(-c2nc(CSc3ccc(C)cc3)c(C)o2)cc1	n	n
COc1ccc(/C=C/C(=O)Nc2sc(Cc3ccccc3)c(C)c2C(N)=O)cc1	15.8µM	n
CCN(CC)CCCCC1CCN(CC(=O)N2c3ccccc3C(=O)Nc3cccnc32)CC1	n	n
O=C(NCCc1csc(-c2cccnc2)n1)c1cccc(C(F)(F)F)c1	n	n
COc1cccc(Nc2ncc3nc(CCc4ccccc4)c(=O)n(Cc4cccs4)c3n2)c1	4µM	n
CN(C)CCNC(=O)c1cc2c(s1)-c1ccccc1OC2	10µM	u
Cc1nnc(NC(=O)C2c3ccccc3Oc3ccccc32)s1	n	n
CCn1cc(/C=C2\SC(=O)N(CC(=O)Nc3ccc4c(c3)OCO4)C2=O)c2ccccc21	3.16µM	n
COc1ccc(CCCn2ncc3c2nc(N)n2nc(-c4ccco4)nc32)cc1	n	n
COc1ccc(C(=O)Nc2ccc(C)cc2C(=O)c2ccccc2)cc1	n	n
COc1ccc(N(C)S(=O)(=O)c2cccc(C(=O)Nc3ccc(OC)nc3)c2)cc1	n	n
Cc1ccc2occ(CC(=O)Nc3c(C(=O)Nc4ccc(Cl)cc4)oc4ccccc34)c2c1	10µM	n
COc1ccc(NC(=O)C2C3CCC4C(CCC32)C4(Cl)Cl)cc1 (stereo not drawn)	25µM	n
Cc1cccc(CSc2nc3sc(C)c(C)c3c(=O)n2Cc2ccco2)c1	u	n
CC(=O)N1CCc2cc(Br)cc(S(=O)(=O)CCC(=O)Nc3ccc(C)cc3Cl)c21	n	n
CCc1ccccc1NC(=O)C1COc2ccccc2C1 (stereo not drawn)	n	n
CCCN1CCc2nc(N3CCN(c4ncccn4)CC3)ncc2C1	n	n
Cc1cc(N)c2ccccc2[n+]1CCCCCCCCCC[n+]1c(C)cc(N)c2ccccc21	u	13µM!
O=C1CC(SCc2nc3ccccc3[nH]2)C(=O)N1c1cccc(Cl)c1 (stereo not drawn)	15.8µM	n
COc1ccc(Nc2cc(C(=O)NCc3ccco3)c3ccccc3n2)cc1	13µM	n
CN1CCN(c2ncc3nc(CCc4ccccc4)c(=O)n(Cc4ccc(F)cc4)c3n2)CC1	n	n
SMILES	Cruzain noTriton	Cruzain inh Det
Cc1nc(NC(=O)c2ccccc2)sc1-c1csc(Nc2cccc(F)c2)n1	u	n
FC(F)(F)c1cccc(N2CCN(Cc3nnc(-c4ccc5c(c4)OCO5)o3)CC2)c1	u	n
Cc1ccc(-c2nnn(CC(=O)N(c3ccccc3F)C(C(=O)NC3CCCC3)c3ccco3)n2)o1 (stereo not drawn)	n	n
Cc1ccc(CN(Cc2cccn2-c2nnc(N3CCCC3=O)s2)C(=O)Nc2ccc(F)cc2)cc1	n	n
O=C(Cn1c(=O)nc(-c2ccccc2)c2ccccc21)Nc1ccc(Cl)c(C(F)(F)F)c1	n	n
Cc1ccc(N2C(=O)[C@@H]3[C@H](C2=O)[C@H]2C=C(C(=O)c4ccccc4)C=CN2[C@@H]3C(=O)c2ccc(Cl)cc2)cc1	3.2µM	n
Cc1c(Cl)cccc1NC(=O)CN1C(=O)COc2ccc(S(=O)(=O)N3CCOCC3)cc21	n	n
Cc1ccc(CN2C(=O)C(O)(CC(=O)c3ccc(C)cc3)c3ccccc32)cc1 (stereo not drawn)	u	n
CCOCCOCC	n	n
COc1ccccc1CNC(=O)c1cc2c(s1)-c1ccccc1OC2	n	n
C[N+]1(CCC(=O)c2ccco2)CC2CCC(CC2)C1 (stereo not drawn)	n	n
Cc1nc(N)sc1-c1csc(Nc2ccccn2)n1	13µM	u
COc1ccc(OC)c(-n2c3c(cc(-c4nc(-c5ccc(Cl)cc5)cs4)c2=O)C(=O)CC(C)(C)C3)c1	n	n
Cc1ccc(NC(=O)CN2C(=O)C3(SCC(=O)N3c3cccc(Cl)c3)c3ccccc32)cc1C (stereo not drawn)	20µM	n
Cc1ccc(N2CC(NC(=O)CCc3ccccc3)CC2=O)cc1 (stereo not drawn)	n	n
CCc1ccc(NC(=O)c2ccc3oc(=O)n(Cc4ccccc4)c3c2)cc1	n	n
COc1cccc(/C=N/NC(N)=S)c1OCc1ccccc1Cl	u	n
Cc1ccc(NC(=O)Cn2c(=O)n(CCC(=O)N3CCc4ccccc4C3)c(=O)c3ccccc32)cc1	n	n
Cc1cc2oc(=O)cc(-c3ccccc3)c2c(C)c1-c1ccc(N(C)C)cc1	14.1µM	n
O=[N+]([O-])c1ccc(N2CCN(c3nc(-c4ccc(Cl)cc4)cs3)CC2)cc1	13µM	n
Cn1c(=O)c2ncn(CC(=O)Nc3ccc4c5c(cccc35)CC4)c2n(C)c1=O	12.6µM	12.6µM
COc1cc(NC(=O)CN2CCN(c3ccccc3)CC2)c(C)cc1[N+](=O)[O-]	u	n
CCc1ccccc1NC(=O)C1c2ccccc2Oc2ccccc21	25.1µM	n
CCOC(=O)c1c(NC(=O)CSc2c[nH]c3ccccc23)sc2c1CCCC2	25µM	n
O=[N+]([O-])c1cc(S(=O)(=O)C(F)(F)F)ccc1Sc1nc2ccccc2s1	25µM	n
SMILES	Cruzain noTriton	Cruzain inh Det
CCN1CCSc2ccc(C(=O)NC(C)c3ccccc3)cc21 (stereo not drawn)	n	n
CCOc1ccc(NC(=O)/C(C#N)=C\c2ccc(-c3ccc(Cl)cc3)o2)cc1	n	n
CC12CCC(C(=O)N(CSC(=S)N/N=C\c3ccccc3Cl)C1=O)C2(C)C (stereo not drawn)	16µM	n
CCn1nc(-c2cccs2)nc2c(=O)n(C)c(=O)nc1-2	2µM	2.24µM
CCc1ccc(C2c3c(n[nH]c3C)C(=O)N2c2ccc(C)cc2)cc1 (stereo not drawn)	n	n
Cc1ccc(NC(=O)c2sc(-n3nc(C)c(CCC(C)C)c3C)nc2C)cc1C	n	n
COc1ccc(-n2nc3ccc(NC(=O)c4cccc(OCCC(C)C)c4)cc3n2)cc1	n	n
COc1cc2c(cc1OC)n(CC(=O)c1ccc(C)cc1C)c(=O)n1nc(CCn3nc(C)cc3C)nc21	n	n
COc1ccc(S(=O)(=O)c2c(Nc3ccccc3F)sc(C(=O)c3cccc(OC)c3)c2N)cc1	12.6µM	n
Cc1ccccc1Oc1ncnc2oc(-c3ccccc3)cc12	n	n
COc1ccc(OCCn2nnc3sc4c(c3c2=O)CCCC4)cc1	n	n
CCn1cc(S(=O)(=O)CC(=O)Nc2ccc(C)cc2)c2ccccc21	n	n
CCOc1ccc(NC(=O)CC2C(=O)N(c3ccccc3)C(=O)N2Cc2ccc3c(c2)OCO3)cc1 (stereo not drawn)	n	n
COC(=O)c1cnc(N2CCN(c3ccc(OC)cc3)CC2)c2ccccc12	n	n
CCN1/C(=C2\SC(=S)N(Cc3ccccc3)C2=O)Sc2ccccc21	10µM	n
COc1cccc(/C=N/NC(=O)c2cccc([N+](=O)[O-])c2)c1OS(=O)(=O)c1ccccc1	n	n
CCOC(=O)C1=C(C)NC(=O)NC1c1cn(-c2ccccc2)nc1-c1ccc(OC(C)C)cc1 (stereo not drawn)	n	n
Cc1cccc(-c2nc3cc(NC(=O)COc4ccccc4F)ccc3o2)c1	n	n
